{"source": "ChEMBL document CHEMBL3988442", "about": "“University of Dundee, Small-Polar-MMV Screening Library” (2021)", "note": "The campaign covered roughly 53,000 compounds. About 900 (1.7%) showed an effect of 50% or more. The list comes from a sample in which strong results are over-represented; it also holds similar structures and randomly drawn compounds."}
{"tested_on": "Mycobacterium tuberculosis", "experiment": "Cornell - Phenotypic assay to identify agents that inhibit growth of Mycobacterium tuberculosis", "format": "functional", "design": "scale not given: direction of the effect not stated beside the values", "settings": "10 mM as filed; unlikely as a test dose", "units": {"Percent Effect": "%"}}
{"smiles": "Cc1nn(C)cc1C(=O)N1CCC(C(=O)c2nc3ccccc3s2)CC1", "Percent Effect": 26.37}
{"smiles": "CCOC1CC2(CCN(c3cnccn3)CC2)c2ccccc21", "note": "(configuration not stated)", "Percent Effect": 32.32}
{"smiles": "CC1CCC(NS(=O)(=O)CC(=O)Nc2ccccc2N2CCCC2)CC1", "note": "(configuration not stated)", "Percent Effect": 81.68}
{"smiles": "CC(NC(=O)N1CCN(c2ncccn2)CC1)c1ccc(C#N)cc1", "note": "(configuration not stated)", "Percent Effect": -12.2}
{"smiles": "Cc1occc1C(=O)N1CCC2(CC1)CN(c1ccccn1)CCO2.O=C(O)C(F)(F)F", "Percent Effect": 15.62}
{"smiles": "CN(Cc1nc2ccccc2n1C)C(=O)CCc1cscn1", "Percent Effect": 3.18}
{"smiles": "CCN(Cc1ccncc1)CC1(O)CCN(C(=O)c2cccc(C)n2)C1", "note": "(configuration not stated)", "Percent Effect": -8.223}
{"smiles": "CC(=O)NCCNC(=O)CCn1c(C)cc2ccccc21", "Percent Effect": 15.36}
{"smiles": "Cc1cnn(CC2CN(CC(=O)N(C)Cc3cnn(C)c3)CCO2)c1", "note": "(configuration not stated)", "Percent Effect": -28.01}
{"smiles": "CCc1nccn1C1CCCN(C(=O)c2csc(COC)n2)C1", "note": "(configuration not stated)", "Percent Effect": 19.86}
{"smiles": "CC(C)c1nc(C2CCCN2CCc2ccncc2)no1", "note": "(configuration not stated)", "Percent Effect": -12.21}
{"smiles": "N#Cc1ccc(N2CCC3(CCC(=O)N3CCN3CCCC3)CC2)nc1.O=C(O)C(F)(F)F.O=C(O)C(F)(F)F", "Percent Effect": 3.156}
{"smiles": "CO[C@H]1CN(c2ccccc2)S(=O)(=O)[C@@]12CCN(Cc1ccccc1)C2", "Percent Effect": 6.335}
{"smiles": "CCn1nnnc1-c1cccc(NCc2nc(C)ccc2O)c1", "Percent Effect": 4.577}
{"smiles": "O=C(O)C(F)(F)F.O=C(c1cocn1)N1C[C@H]2CCC[C@@]2(COc2ccccn2)C1", "Percent Effect": 78.33}
{"smiles": "CC(C)NC(=O)N1CCCn2cnc(CO)c2C1.O=C(O)C(F)(F)F", "Percent Effect": 25.62}
{"smiles": "CCCOc1cc(F)ccc1NC(=O)NCc1noc(C)n1", "Percent Effect": 7.548}
{"smiles": "Cc1[nH]ccc1C(=O)N1CCOCC12CCCC2", "Percent Effect": 102.6}
{"smiles": "Cc1nn(CCO)c(C)c1CNC1CCCCc2ccccc21", "note": "(configuration not stated)", "Percent Effect": 11.7}
{"smiles": "CC1CCC(NS(=O)(=O)CC(=O)Nc2ccc(N3CCCC3)cn2)CC1", "note": "(configuration not stated)", "Percent Effect": -5.738}
{"smiles": "CC(C)(NC(=O)c1coc(COc2cccc(F)c2)n1)C(N)=O", "Percent Effect": 8.84}
{"smiles": "OCCCN(CCn1cncn1)c1ccccc1", "Percent Effect": -44.33}
{"smiles": "COCCNC(=O)Cn1c(-c2ccco2)cc2cccnc21", "Percent Effect": 49.86}
{"smiles": "CC(=O)N1CCC(CSCc2ccco2)CC1", "Percent Effect": 7.881}
{"smiles": "COc1cccc(CN(C)Cc2c(C)noc2C)c1OC", "Percent Effect": -9.272}
{"smiles": "CCOC(=O)[C@]12CCCN(Cc3cccs3)C[C@H]1CN(CCOC)C2.O=C(O)C(F)(F)F.O=C(O)C(F)(F)F", "Percent Effect": 11.02}
{"smiles": "CCn1ccc(-c2cc(C(=O)O)n3ncc(Br)c3n2)n1", "Percent Effect": 19.03}
{"smiles": "CCCC(=O)NCC(Cc1cccc(F)c1)N1CCCC1=O", "note": "(configuration not stated)", "Percent Effect": 2.564}
{"smiles": "c1ccc(CN2CCC(c3nccnc3-n3ccnc3)CC2)cc1", "Percent Effect": -13.47}
{"smiles": "Fc1ccc(Sc2ccccc2CNC2=NCCN2)cc1.I", "Percent Effect": 18.51}
{"smiles": "COC1CCN(S(=O)(=O)NCC2COc3ccccc3C2)CC1", "note": "(configuration not stated)", "Percent Effect": 23.14}
{"smiles": "COc1ccc(-c2noc(CN3CC(n4cc(C)cn4)C3)n2)cc1", "Percent Effect": 22.62}
{"smiles": "CCn1nc(C)c(CNC(=O)c2nnc3ccc(OC)cc3n2)c1C", "Percent Effect": -22.43}
{"smiles": "COc1cccc(OC)c1CN1CC(=O)N(c2ccc(C)cc2)CC1C", "note": "(configuration not stated)", "Percent Effect": 67.79}
{"smiles": "CC1(CNC(=O)NCc2ccsc2)CCCS1", "note": "(configuration not stated)", "Percent Effect": 1.003}
{"smiles": "CN(C(=O)Cc1cccs1)C1CCN(c2ccccn2)CC1", "Percent Effect": -44.78}
{"smiles": "Cc1ccc([C@]2(O)CC[C@H]3CN(Cc4cccc(Cl)c4Cl)C[C@H]32)nc1.O=C(O)CC(O)(CC(=O)O)C(=O)O", "Percent Effect": 69.29}
{"smiles": "Cc1noc(NC(=O)CCNC(=O)c2ccc(Br)cc2)n1", "Percent Effect": -19.08}
{"smiles": "CCCS(=O)(=O)N1CC(=O)N(Cc2cccc(OC)c2OC)CC(O)C1", "note": "(configuration not stated)", "Percent Effect": 0.4174}
{"smiles": "CC(C)c1ncc(CN2CCCC2c2[nH]ncc2C(=O)N(C)C)cn1", "note": "(configuration not stated)", "Percent Effect": -22.16}
{"smiles": "COc1ccc2c(c1)OCC(Cc1cc(C(=O)N3CCCC3)ccn1)C2", "note": "(configuration not stated)", "Percent Effect": 3.952}
{"smiles": "CC(C)NC(=O)c1nc(COc2ccc3c(c2)OCO3)no1", "Percent Effect": 22.39}
{"smiles": "CCC(C(=O)Nc1ccc2cn(CC)nc2c1)N1CCCC1=O", "note": "(configuration not stated)", "Percent Effect": 13.02}
{"smiles": "CCN(CC1CCCN(CCc2cccc(OC)c2)C1)C(=O)CCSC", "note": "(configuration not stated)", "Percent Effect": -29.92}
{"smiles": "CC(C)c1ccc(NC(=O)Cn2cc(I)cn2)cc1", "Percent Effect": 64.63}
{"smiles": "Cc1ccoc1-c1nnc(CNCCn2cccn2)o1", "Percent Effect": -13.89}
{"smiles": "COc1cc(C(=O)NS(=O)(=O)c2ccc(C#N)cc2)ccc1C", "Percent Effect": -19.49}
{"smiles": "Cc1nc(CN2CC(CO)Oc3ccccc32)sc1C", "note": "(configuration not stated)", "Percent Effect": 83.41}
{"smiles": "CC(Oc1ccc2c(c1)OCO2)C(=O)N1CCC(c2ncc[nH]2)CC1", "note": "(configuration not stated)", "Percent Effect": -2.052}
{"smiles": "CN(C)CC(=O)N1CCC2(CCc3cc(-c4cccnc4)ccc32)CC1.O=C(O)C(F)(F)F.O=C(O)C(F)(F)F", "Percent Effect": 11.92}
{"smiles": "CCNC(=O)N(Cc1cccc(OC)c1)C1CCC(O)CC1", "note": "(configuration not stated)", "Percent Effect": 21.75}
{"smiles": "CC1(C)OC(=O)N(CC(=O)N2CCC(c3ccccc3Cl)C2)C1=O", "note": "(configuration not stated)", "Percent Effect": 25.58}
{"smiles": "Cc1cc(C)n(CCCNC(=O)C(C)NC(=O)c2ccccc2Cl)n1", "note": "(configuration not stated)", "Percent Effect": -13.3}
{"smiles": "COc1cccc(N2CCN(Cc3ccc4occc4c3)CC2=O)c1", "Percent Effect": 21.65}
{"smiles": "COC(=O)Cn1c(C)cc(=O)n2nc(-c3cccs3)nc12", "Percent Effect": -3.318}
{"smiles": "Cc1ccc(-c2nnc(CCC(=O)N3CCCC3c3ccc[nH]3)o2)cc1", "note": "(configuration not stated)", "Percent Effect": 45.95}
{"smiles": "CC(Cn1cccn1)NCc1csc(-c2ccc3c(c2)OCO3)n1", "note": "(configuration not stated)", "Percent Effect": 59.29}
{"smiles": "CCCc1nc(C)c(C(=O)NCCN2CCN(CC)CC2)s1", "Percent Effect": 13.14}
{"smiles": "CC(C)c1nnc(NC(=O)N(C)Cc2ccncc2)s1", "Percent Effect": -15.27}
{"smiles": "CCS(=O)(=O)N1CC(c2nc(-c3cccs3)no2)C1", "Percent Effect": 8.063}
{"smiles": "CCC(=O)N1C[C@@H](C(=O)NC)[C@H](c2ccnc(N3CCCC3)n2)C1.Cl", "Percent Effect": 24.83}
{"smiles": "Cc1c(-c2nc3cc(S(=O)(=O)N4CCCC4)ccc3n2C)cnn1C", "Percent Effect": -4.812}
{"smiles": "Cc1cc2nc(C(C)C)cc(N3CCC(O)CC3)n2n1", "Percent Effect": 7.748}
{"smiles": "COc1cc(N2C[C@H]3OCC[C@H]3[C@H](C(=O)N3CCCC3)C2)ncn1", "Percent Effect": -33.02}
{"smiles": "CN1C(=O)C2(CC(=O)Nc3[nH]ncc32)c2cc(Cl)ccc21", "note": "(configuration not stated)", "Percent Effect": 9.602}
{"smiles": "COc1nsc2nc(C3CCCN3c3ncccn3)ccc12", "note": "(configuration not stated)", "Percent Effect": 56.9}
{"smiles": "Cc1occc1C(=O)Nc1ccnc(OC2CCOC2)c1", "note": "(configuration not stated)", "Percent Effect": 6.262}
{"smiles": "COc1cc(-c2cc(NC3CCCC3)nc3[nH]ccc23)nc(N)n1", "Percent Effect": 98.19}
{"smiles": "CC(C)S(=O)(=O)CC(=O)NCC(Cc1ccc(F)cc1)C(N)=O", "note": "(configuration not stated)", "Percent Effect": 7.629}
{"smiles": "Cn1nc(-c2cccc(Cl)c2)c(Br)c1C(=O)O", "Percent Effect": 24.18}
{"smiles": "CC(C)c1noc(C[S+]([O-])CC(=O)Nc2cc(F)ccc2F)n1", "note": "(configuration not stated)", "Percent Effect": 57.68}
{"smiles": "Cc1cc(N2CCC(CC(N)=O)CC2)nc(-c2ccncc2)n1", "Percent Effect": 23.93}
{"smiles": "O=C(c1cc(C2CC2)[nH]n1)N1CCN(Cc2ccc3c(c2)OCO3)CC1", "Percent Effect": 83.19}
{"smiles": "Cc1cnn(CC2CCCN2Cc2nnc(C(C)C)o2)c1", "note": "(configuration not stated)", "Percent Effect": -69.76}
{"smiles": "O=C(C1CC1)N1CCC2(CC1)OCCO2", "Percent Effect": -14.17}
{"smiles": "CC(NC(=O)N1CCN(c2cccs2)CC1)c1ccc(C#N)cc1", "note": "(configuration not stated)", "Percent Effect": 66.35}
{"smiles": "COc1cc([C@@H]2N[C@H](c3nccs3)Cc3ccsc32)cc(OC)c1OC", "Percent Effect": 44.3}
{"smiles": "CNC(=O)C1(C)CN(c2nnc(C)c3ccccc23)CCO1", "note": "(configuration not stated)", "Percent Effect": 14}
{"smiles": "Cl.Nc1cccnc1N1CCCCCC1", "Percent Effect": 72.92}
{"smiles": "CC(C)(C)c1csc(CCNC(=O)C(c2ccccc2)n2cnnn2)n1", "note": "(configuration not stated)", "Percent Effect": 11.39}
{"smiles": "Fc1ccccc1CN1CCCN(c2ccc3cc[nH]c3n2)CC1", "Percent Effect": 55.73}
{"smiles": "CC(=O)N1CCc2[nH]cnc2C12CCN(C(=O)Cc1cccs1)CC2", "Percent Effect": 5.963}
{"smiles": "CN1CCOC(CNC(=O)C2(c3cccc(C(F)(F)F)c3)CCCC2)C1", "note": "(configuration not stated)", "Percent Effect": 17.35}
{"smiles": "Cc1nn(C)cc1S(=O)(=O)N[C@@H]1CCC[C@@H](N2CCCC2)[C@@H]1O", "Percent Effect": 19.92}
{"smiles": "CC(=O)N1CCN(c2nc3c(cnn3C(C)(C)C)c(=O)[nH]2)CC1", "Percent Effect": 26.42}
{"smiles": "CC(=O)N1CC2(CCNCC2)c2cc(Cl)ccc21.Cl", "Percent Effect": 63.2}
{"smiles": "CC(=O)N1CCOC(c2ccnc(N(C)C)n2)C1", "note": "(configuration not stated)", "Percent Effect": 23.94}
{"smiles": "Cc1cc(C)c(C(=O)N(C)CCN(C)C(=O)c2[nH]c(C)cc2C)[nH]1", "Percent Effect": 1.614}
{"smiles": "Cc1cc(NC(=O)NCc2nncn2C)ccc1OC(C)C", "Percent Effect": -0.4289}
{"smiles": "CN(C)CCN1CCC2(CC1)CN(c1cccnc1)C(=O)CO2", "Percent Effect": -2.61}
{"smiles": "CS(=O)(=O)N1CCCC1C(=O)Nc1cnc2n1CCCC2", "note": "(configuration not stated)", "Percent Effect": 9.053}
{"smiles": "Cc1nc2c(c(NCc3nc4ccccc4s3)n1)CCNCC2", "Percent Effect": 90.34}
